According to PubChem BioAssay AID2284369 (EPA ToxCast):
Inconclusive results are not listed. Calls of active or inactive are those of the source. The calls were made as follows: active = hit-call score of the fitted dose curve at least 0.9, where 1 is the maximum; inconclusive = response in the unintended direction; inactive = score below 0.9.

system: frog Estrogen Receptor (ER1), gene 398734; test: ATG_frER1_EcoTox2: Attagene TRANS-FACTORIAL EcoTox-2 HepG2 Assay for frog Estrogen Receptor (ER1)
Experimental: ATG_EcoTox2 is a cell-based, multiplexed assay created by modifying the existing Attagene TRANS-FACTORIAL system to include a panel of nuclear receptors from some or all the following species: human (Homo sapiens), african clawed frog (Xenopus laevis), rainbow trout (Oncorhynchus mykiss), japanese medaka (Oryzias latipes), and zebrafish (Danio rerio). The ECOTOX2-FACTORIAL format uses HepG2, a human liver cell line, with measurements taken at 24 hours after chemical dosing in a 24-well plate. ATG_frER1_EcoTox2 is one of 29 assay components calculated in the ATG_EcoTox2 assay. It is designed to make measurements of mRNA induction, a form of inducible reporter, as detected with fluorescence intensity signals by Reverse transcription polymerase chain reaction (RT-PCR) and Capillary electrophoresis technology.The assay endpoint ATG_frER1_EcoTox2 was analyzed in the positive analysis fitting direction relative to DMSO as the negative control and baseline of activity. Using a type of inducible reporter, measures of mRNA for gain-of-signal activity can be used to understand the reporter gene at the transcription factor-level as they relate to the gene ER. Furthermore, this assay endpoint can be referred to as a primary readout, because this assay has produced multiple assay endpoints where this one serves a reporter gene function. To generalize the intended target to other relatable targets, this assay endpoint is annotated to the nuclear receptor intended target family, where the subfamily is steroidal.
Human liver HepG2 cells are transiently transfected with multiple reporter transcription units (MRTUs) in 6-well plates using FuGene 6 reagent (Roche; 3 ml FuGene/1 mg DNA). The MRTU constructs are regulated by a cis-regulating element (promoter). Each RTU expresses a GAL4-UAS that regulates the transcription of a nearby target reporter gene sequence. A major difference between the CIS and TRANS system is that in CIS activities of endogenous TFs are measured, whereas the TRANS assay evaluates changes in activities of exogenous, chimeric NR-Gal4 proteins. […] At the end of 24 hour incubation, total RNA was isolated using TriZol reagent (Invitrogen). The isolated RNA is then reverse-transcribed using oligo(dT) primer and Mo-MLV reverse transcriptase (Invitrogen) with DNAse I (Ambion) treatment for 30 min. The one-tenth of the produced cDNA was amplified by PCR using Taq DNA polymerase (Invitrogen) and two reporter sequence-specific primers. The PCR products were fluorescently labeled by primer extension with 6-arboxyfluorescein (6-FAM) 5'-labeled reporter sequence-specific primer (2 min at 95 C, 20 s at 68 C and 10 min at 72 C) and these products were digested with 5U of HpaI (New England Biolabs) for 2h at 37 C. The fragments were purified using Qiaquick PCR columns (Qiagen), analyzed on an ABI 3130xL genetic analyzer (Applied Biosystems) with peak positions identified by using a set of X-rhodamine (ROX)-labeled MapMarker1000 molecular weight standards (BioVentures). The raw capillary electrophoresis data was processed using Attagraph software (Attagene).

Row | Structure (SMILES) | outcome | AC50
1 | C[C@@H]1C[C@H]2[C@@H]3CCC4=CC(=O)C=C[C@]4(C)[C@@]3(F)[C@@H](O)C[C@]2(C)[C@@]1(O)C(=O)COP(=O)(O)O | inactive | –
2 | CC(c1cc2ccccc2s1)N(O)C(N)=O (stereo not given) | inactive | –
3 | Cc1ccc(C)c(OCCCC(C)(C)C(=O)O)c1 | inactive | –
4 | C=C(c1ccc(C(=O)O)cc1)c1cc2c(cc1C)C(C)(C)CCC2(C)C | inactive | –
5 | CC(C)(Oc1ccc(CCNC(=O)c2ccc(Cl)cc2)cc1)C(=O)O | inactive | –
6 | Cc1cccc(Nc2cc(Cl)nc(SCC(=O)O)n2)c1C | inactive | –
7 | CN(CCOc1ccc(CC2SC(=O)NC2=O)cc1)c1ccccn1 (stereo not given) | inactive | –
8 | CC(C)OC(=O)C(C)(C)Oc1ccc(C(=O)c2ccc(Cl)cc2)cc1 | inactive | –
9 | Cc1c(C)c2c(c(C)c1O)CCC(C)(COc1ccc(CC3SC(=O)NC3=O)cc1)O2 (stereo not given) | inactive | –
10 | C[C@]12C=CC(=O)C=C1CC[C@@H]1[C@@H]2C(=O)C[C@@]2(C)[C@H]1CC[C@]2(O)C(=O)CO | – | 50 µM (active)
